TDP1 cell CPT = DT40-hTDP1 cell growth loss with CPT; chicken DT40 Tdp1-/-;hTDP1 cells + 20 nM CPT, ATP luminescence, 48 h; Potency, µM (titrated, usually from 46.2 µM), for inactives: at the top dose activity change, negative = growth inhibition, hits mostly inhibitors; 420,000 tested, 12% active; AID 686979; further: on the % scale 0 is the no-effect control and ±100 the full control effect; nearly all actives have a fitted effect of over 55% in size
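Chicken DT40 Tdp1-/- cells stably complemented with human TDP1 were seeded at 400 cells/well in medium containing 20 nM camptothecin, exposed to pin-transferred compounds, and grown at 37 °C for at least 48 hr. Viability was read as ATP luminescence.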
HepG2 tox = HepG2 cytotoxicity, counter-screen for TGF-b inhibitors | 410,000 tested, 0.76% active | Potency, µM (highest dose often 46.1 µM), without a hit: at the top dose activity change, negative = cytotoxicity, most hits filed as cytotoxic | HepG2 CAGA-GFP viability, ATP luminescence, 18 h
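HepG2 CAGA-GFP cells (1000/well, DMEM with 1% FBS) received compound, then TGF-beta at 500 pg/mL final, and were incubated 18 hours at 37 degrees C. Viability was read by CellTiter-Glo luminescence. Media-only wells were set as complete cell-killing and DMSO as no toxicity.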
S2 tox = reduces viability in counter-screen for ATXN expression inhibitors | S2 cells (HEK-293 line with an ATXN2-luciferase reporter) viability, CellTiter-Fluor protease fluorescence, 24 h | 400,000 tested, 0.49% active | AID 651635 | Potency, µM (highest dose often 56.7 µM), actives largely listed as cytotoxic; further: nearly all actives have a fitted effect of over 40% in size
ATXN2 expr inh = inhibitors of ATXN2 expression; AID 1745845; HEK-293 ATXN2-luciferase reporter, luminescence, 24 h; 360,000 tested, 0.72% active; Potency, µM (series often up to 57 µM), without a hit: at the highest dose activity change, negative = inhibition, actives largely listed as inhibitors; further: on the % scale 0 is the no-effect control and ±100 the full control effect; nearly all actives have a fitted effect of over 55% in size
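ATXN2-luciferase reporter cells (luciferase flanked by upstream and downstream ATXN2 gene portions) were treated 24 h at 37 °C with compounds at up to 57 uM. SteadyGlo luminescence gave expression; GF-AFC fluorescence gave viability.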
TGFb inhibitor = blocks TGF-b signaling | 410,000 tested, 1.2% active | HepG2 CAGA-GFP TGF-b/SMAD3 reporter, GFP fluorescence, 18 h; TGF-beta stimulated, 500 pg/mL final | Potency, µM (series often up to 46.1 µM), inactives show at the top dose activity, negative = inhibition, actives largely listed as inhibitors; further: on the % scale 0 is the no-effect control and ±100 the full control effect; nearly all actives have a fitted effect of over 65% in size
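Per well, imaged GFP fluorescence of HEPG2 CAGA-GFP cells gives the signal; cells get compound, then TGF-beta (500 pg/mL final), 18 h at 37 degrees C; %Activity versus -TGF-beta and +DMSO controls.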
DT40 TDP1 no CPT = qHTS for Inhibitors of human tyrosyl-DNA phosphodiesterase 1 (TDP1): qHTS in cells in absence of CPT | 420,000 tested, 15% active | DT40 Tdp1-/- hTDP1 cells, no CPT, ATP luminescence, 48 h | Potency, µM (top dose mostly 46.2 µM), for inactives: at the top dose activity change, negative = growth inhibition, usual class: inhibitors; further: on the % scale 0 is the no-effect control and ±100 the full control effect; nearly all actives have a fitted effect of over 55% in size
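Stably hTDP1-transfected Tdp1-null chicken DT40 cells were treated with library compounds minus camptothecin and grown for at least 48 hr at 37 °C, after which cellular ATP was quantified by luminescence.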
The depositor's hits bear a star; i = inactive; ? = inconclusive; / = no result given; [ ] = another dose, or the depositor's remark. Hits are enriched below; roughly 17% of the tested compounds scored in any of these assays. The call rests on the fitted dose curve; in most records, active means well fitted curve in the direction sought with a large enough effect; inconclusive means small, poorly fitted or top-dose-only effect, or another doubt; inactive means no such curve, though single readings can be large; an effect the other way counts as inactive or inconclusive. Potency means the concentration at half of the fitted maximal effect.

SMILES | TDP1 cell CPT | HepG2 tox | S2 tox | ATXN2 expr inh | TGFb inhibitor | DT40 TDP1 no CPT
CC(=O)N1c2ccc(S(=O)(=O)N3CCN(c4cc(Cl)ccc4C)CC3)cc2CC1C (stereo unspecified) | ? | -2.6% | i | 3.5% | ? | ?
CCN(CC)CCCNC(=O)c1ccc2c(c1)N(Cc1c(F)cccc1Cl)C(=O)c1ccccc1S2 | ? | 11.2µM* | i | 20µM* | 10µM* | 14.6µM*
O=C(Cc1csc2nc(-c3ccc(F)cc3)cn12)NCc1ccccc1 | 16.4µM* | 3.3% | ? | 2.8% | -24.7% | ?
O=C(Cn1cc(C(F)(F)F)ccc1=O)N/N=C/c1ccccc1O | 16.4µM* | -46.9% | i | 0.0% | -23.7% | 7.31µM*
Cc1nonc1C(=O)N/N=C/c1cc2c(cc1Br)OCO2 | -23.5% | -4.5% | i | -1.1% | -7.3% | 14.4%
CCCCNC(=O)c1nc(C2CCN(S(=O)(=O)c3ccc(S(C)(=O)=O)cc3)CC2)oc1-c1ccccc1 | 5.8µM* | / | / | / | / | 13µM*
Cc1ccc(-c2cc(C(=O)NCc3ccccn3)c3ccccc3n2)cc1C | ? | -39.1% | i | 56.3% | -45.8% | 7.31µM*
Cc1ccc(Nc2nc(=O)c3cccnc3s2)cc1 | -10.2% | -1.4% | i | 63.7% | -16.9% | -17.6%
CC(Nc1ncnc2ccccc12)c1ccccc1 (stereo unspecified) | 1.16µM* | -6.7% | i | -36.7% | -7.8% | 0.731µM*
O=C(COc1ccc(Cl)cc1)Nc1nnc(-c2ccc3c(c2)CCCC3)o1 | -3.6% | -24.7% | i | 31.9% | -15.2% | 5.8µM*
CCOc1ccccc1C1NC(c2ccc3c(c2)OCO3)=CC(c2ccccc2O)N1 (stereo unspecified) | 11.2µM* | -32.6% | / | / | -23.4% | 14.1µM*
O=C(Nc1ccc(Cl)cc1)Nc1ccc2c(c1)N1CCN=C1S2 | 23.1µM* | -34.5% | i | -12.9% | -14.2% | 20.6µM*
CN(C)C(=O)NC(NC(=S)Nc1ccccc1)C(Cl)(Cl)Cl (stereo unspecified) | ? | 9.6% | ? | -16.1% | 22.8% | -28.9%
COC(=O)c1cc(-c2c(-c3ccc4c(c3)OCO4)noc2-c2ccsc2)cc([N+](=O)[O-])c1 | ? | -0.8% | i | 3.8% | -13.8% | -11.0%
COc1ccc(Cn2nnnc2C(c2ccccn2)N2CCN(c3ccc(O)cc3)CC2)cc1 (stereo unspecified) | -27.4% | -14.4% | / | / | -16.7% | ?
N#Cc1ccccc1NC(=O)CC1c2ccccc2Oc2ccccc21 | 2.06µM* | -8.0% | ? | -28.3% | -6.0% | 1.84µM*
CCC(C)NCCOCCOc1ccc(Cl)c2ccccc12 (stereo unspecified) | 9.2µM* | -51.8% | ? | -14.6%[11.3 µM] | ? | 18.4µM*
Cc1ccc(Cn2cnc3ccccc32)cc1 | 14.6µM* | -22.4% | i | 6.1% | -26.6% | 20.6µM*
OCCC1CN(Cc2cc3c(cc2Cl)OCO3)CCN1Cc1ccccc1 (stereo unspecified) | ? | -25.9% | i | -10.6% | -3.7% | ?
COc1cc(NC(=O)c2ccc([N+](=O)[O-])cc2)ccc1NC(=O)C(C)C | 6.0% | 8.1% | i | 5.9% | 4.2% | 3.4%
O=C(NN=Cc1ccccc1O)c1cccc([N+](=O)[O-])c1 | 0.82µM* | -27.8% | ? | ? | -14.7% | 0.164µM*
O=C(NCc1ccccc1Cl)C1CCN(S(=O)(=O)c2ccc3c(c2)CCCN3C(=O)C2CCC2)CC1 | 14.6µM* | -24.1% | ? | -19.2% | -24.2% | 14.6µM*
O=[N+]([O-])c1cc(C(F)(F)F)cc([N+](=O)[O-])c1NCCNC(=S)Nc1cccc(F)c1 | ? | -125.8% | ? | ? | 11.2µM* | 25.9µM*
CC1(c2ccc3c(c2)OCCO3)NC(=O)N(CC(=O)Nc2ccccc2)C1=O (stereo unspecified) | -7.5% | 1.9% | ? | -8.5% | -4.3% | -8.8%
O=C(N/N=C\c1ccccc1O)c1ccccc1O | 0.531µM* | / | / | / | / | 0.531µM*
SMILES | TDP1 cell CPT | HepG2 tox | S2 tox | ATXN2 expr inh | TGFb inhibitor | DT40 TDP1 no CPT
O=C(N/N=C/c1ccc(F)cc1)c1ccccc1 | 3.3% | -12.1% | i | 17.2% | -8.3% | -6.4%
Cc1ccc(-n2ncc3c(N(CC(C)C)CC(C)C)ncnc32)c(C)c1 | 20.6µM* | -42.4% | i | -8.9% | -14.5% | ?
COc1ccc(/C=C2\CC/C(=C\c3ccc(OC)c(OC)c3)C2=O)cc1OC | 16.4µM* | -53.0% | i | -23.8% | 3.5% | 20.6µM*
COc1cc(N(C)C)ccc1/C=C1\C=Cc2ccccc21 | ? | -29.0% | / | / | -3.3% | 15.8µM*
COC(=O)C1=C(C)N(c2ccc(F)cc2)/C(=C/c2ccc(O)cc2)C1=O | 2.4% | 0.0% | i | -6.9% | 0.0% | ?
COc1cc(C(=O)Nc2c(C(=O)Nc3ccccc3F)oc3ccccc23)cc(OC)c1OC | 5.17µM* | -18.1% | i | 17.1% | ? | 4.11µM*
COC(=O)c1c(N)[nH]c(C(=O)c2ccccc2)c1-c1ccccc1Br | ? | / | ? | 16.9% | / | 16.4µM*
O=C1CCCN1c1ccc(S(=O)(=O)NCc2ccc(F)cc2)cc1 | 20.6µM* | -2.4% | i | -10.8% | 3.1% | ?
Cc1ccc(N2CCN(C(=O)CCc3c(C)nc4ncnn4c3C)CC2)c(C)c1 | ? | -22.8% | i | -25.9% | ? | ?
Cc1ccc(C)c(S(=O)(=O)NCc2cccnc2)c1 | -3.6% | 1.8% | i | 0.0% | 3.5% | 3.8%
Fc1ccc(CNC(=S)NCc2ccc(F)cc2)cc1 | 13.1% | 26.3% | i | -17.2% | 18.0% | -14.5%
CCN(CC)S(=O)(=O)c1ccc(NC(=O)CSc2cccc[n+]2[O-])cc1 | -29.0% | 10µM* | i | 3.5% | 12.8% | -13.1%
COCC(C)NC(=O)c1ccc(N(C)C)cc1 (stereo unspecified) | 9.4% | -3.5% | i | 5.1% | 20.2% | -0.4%
CCOC(=O)C1=C(c2ccccc2)Nc2ncnn2C1c1ccc(C(=O)O)cc1 (stereo unspecified) | -22.4% | -15.1% | i | -0.5% | -3.0% | -7.0%
COc1cccc(N2CCN(C(=O)c3ccc4c(Cl)c5c(nc4c3)CCCC5)CC2)c1 | 20.6µM* | -48.4% | ? | 10.5% | 11.2µM* | 20.6µM*
COc1cc2nc(Nc3cccc(F)c3)nc(N)c2cc1OC | 11.6µM* | -33.8% | i | -24.0% | ? | 5.8µM*
O=C(CNc1cccc(S(=O)(=O)N2CCOCC2)c1)Nc1ccc(C(F)(F)F)cc1 | ? | -4.6% | i | -22.1% | ? | 16.4µM*
NC(=O)NC(=O)C[n+]1cccc(/C=N/O)c1 | 6.4% | 4.1% | i | 14.6% | ? | -1.5%
